From PubChem BioAssay (NCI)
This is part of a sample that, as a whole, favours compounds with a hit. Of some 83,000 tested, about 20% had one in any assay.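 Cell lines were cultured in 96-well plates, exposed to a single compound concentration, and assessed for percent growth 48 hours later.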 Activity calls are given as the source filed them. How the source made its calls: active means growth percent below 10; inactive means the rest.

What was measured:
Assay in all cases: NCI-60 one-dose screen, 48 h (100 = growth as untreated, 0 = no growth, -100 = all killed)
Conditions in all cases: 10 µM unless noted
[1] = tested on: DU-145 prostate
[2] = tested on: K-562 leukemia
[3] = tested on: MALME-3M melanoma
[4] = tested on: MDA-MB-231 breast
[5] = tested on: RXF 393 renal
[6] = tested on: SF-268 CNS
[7] = tested on: SF-295 CNS
[8] = tested on: SF-539 CNS
[9] = tested on: M14 melanoma
[10] = tested on: HCT-15 colon
[11] = tested on: HT29 colon
[12] = tested on: SNB-75 CNS
[13] = tested on: U251 CNS
[14] = tested on: PC-3 prostate
[15] = tested on: SK-MEL-5 melanoma
[16] = tested on: UACC-62 melanoma
[17] = tested on: LOX IMVI melanoma
[18] = tested on: SK-MEL-28 melanoma
[19] = tested on: UACC-257 melanoma
[20] = tested on: SNB-19 CNS

Measured: growth

CC(C)(C)[Si](C)(C)OC1[C@@H](COC(N)=O)O[C@@H](n2cnc3c(N)ncnc32)[C@H]1O[Si](C)(C)C(C)(C)C (some centres not stated)
inactive: [1] 75.1% | [3] 111% | [4] 100% | [5] 106% | [6] 79.8% | [7] 118% | [8] 97.4% | [9] 98.8% | [10] 88% | [11] 93.6% | [12] 99.4% | [13] 82.7% | [14] 18.4% | [15] 96.9% | [16] 85.5% | [17] 98.2% | [18] 98.3%
active: [2] 7.16%

O=c1nc(NO)[nH]c(=O)n1Cc1ccccc1
inactive: [1] 115% | [2] 108% | [3] 100% | [4] 123% | [5] 94.8% | [6] 106% | [7] 93.7% | [8] 98.7% | [9] 106% | [10] 101% | [11] 103% | [12] 92.8% | [13] 99.7% | [14] 98.1% | [16] 105% | [17] 103% | [18] 107%

Oc1ccc(Cl)cc1CNc1nc2ccccc2[nH]1
inactive: [5] 51.7% | [10] 15.9% | [12] 70.5% | [20] 111% | [13] 55% | [15] 49%
active: [1] -50.6% | [2] -50.4% | [3] -56.4% | [4] -24.1% | [6] -39.7% | [8] -50.9% | [19] -63.4% | [9] -49.1% | [11] -46% | [14] -5.5% | [16] -68.1% | [17] -78.1% | [18] -82.6%

O=c1[nH]c(-c2ccncc2)nc2sc3c(c12)CCCCCC3
inactive: [1] 77.5% | [2] 88.1% | [3] 64% | [4] 62.1% | [6] 83.5% | [7] 53.2% | [8] 82.6% | [9] 85.3% | [10] 76.1% | [11] 99% | [12] 33.8% | [13] 71.7% | [14] 90.1% | [16] 88% | [17] 83.2% | [18] 101%
active: [5] -1.71%

Cc1ccc2c(c1)c(Sc1ccc(C(=O)NO)cc1)c1n2CN(C)CC1
active: [4] -32.2% | [6] 1.67% | [8] -35.1% | [13] 2.16% | [14] -3.93% | [16] -1.71% | [17] -33.1% | [18] 7.31%
inactive: [1] 11.7% | [2] 11.5% | [3] 26.6% | [5] 33% | [7] 11.8% | [9] 26% | [10] 58.7% | [11] 25.6% | [12] 17.8% | [20] 31%

CC(C)(C)[Si](C)(C)OC1[C@@H](COC(=O)NC(=O)CCl)O[C@@H](n2cnc3c(N)ncnc32)[C@H]1O[Si](C)(C)C(C)(C)C (some centres not stated)
active: [2] -37.6% | [3] -57% | [6] -19.6% | [17] -94%
inactive: [1] 46.2% | [4] 35.7% | [5] 64% | [7] 45.7% | [8] 89.8% | [9] 18.4% | [10] 11.8% | [11] 32.3% | [12] 101% | [13] 53.2% | [15] 61.4% | [16] 75.2% | [18] 71.8%

Nc1c(Br)cc(Br)cc1-c1n[nH]c(=O)[nH]c1=O
inactive: [1] 114% | [2] 102% | [3] 98.4% | [4] 87.4% | [5] 103% | [6] 104% | [7] 98% | [8] 92.5% | [9] 101% | [10] 98.1% | [11] 99.7% | [12] 85.5% | [13] 100% | [14] 99% | [16] 106% | [17] 96.1% | [18] 110%

O=C1C(OCCOc2ccccc2)=C(OCCOc2ccccc2)C(=O)c2ccccc21
inactive: [1] 56.7% | [2] 66.4% | [3] 54.7% | [4] 70.5% | [5] 79.4% | [6] 77.2% | [8] 94.9% | [19] 14.8% | [9] 51.4% | [10] 26.7% | [11] 107% | [12] 69.4% | [20] 57.6% | [13] 18.9% | [14] 44.4% | [15] 13.6% | [17] 22.6% | [18] 93.5%

COc1cccc(Nc2nc(NCCO)c3ccccc3n2)c1
inactive: [1] 97% | [2] 42.7% | [3] 75.7% | [4] 65.3% | [5] 70.7% | [6] 72.5% | [8] 81.5% | [19] 95.8% | [9] 77.7% | [10] 88.6% | [11] 100% | [12] 63.7% | [20] 76.9% | [13] 73.7% | [14] 24.4% | [15] 78.2% | [16] 67.1% | [17] 75% | [18] 91.7%

Cc1nn2c(-c3nc4ccc(Cl)cc4[nH]3)c(-c3ccc(F)cc3)nc2s1
inactive: [1] 104% | [2] 88.6% | [3] 128% | [4] 116% | [5] 96.6% | [6] 101% | [8] 97.1% | [19] 92.9% | [9] 95.4% | [10] 76.4% | [12] 86.3% | [20] 112% | [13] 97.6% | [14] 78.6% | [15] 90.9% | [16] 91.6% | [17] 91.1% | [18] 93.8%

CCOC(=O)C1=C(C)N2C(=NC3=C(CCCC/C3=C\c3cc(OC)c(OC)c(OC)c3)C2c2cc(OC)c(OC)c(OC)c2)S1 (configuration not stated)
inactive: [1] 86% | [2] 31.2% | [3] 51.8% | [4] 71.9% | [6] 80.6% | [7] 56.5% | [8] 79.9% | [9] 79% | [10] 44.8% | [11] 66.8% | [12] 89.4% | [13] 67.7% | [14] 49.8% | [16] 39.9% | [17] 74.1% | [18] 82.9%

CN1CCN(CCCn2c3c(sc4ncccc43)c(=O)n3nnc(-c4ccccc4)c23)CC1
inactive: [5] 75.3% | [6] 91% | [7] 98.6% | [19] 99.2% | [9] 78.4% | [12] 73.8% | [16] 91% | [18] 111%
active: [1] -18.2% | [2] 1.27% | [4] -83.5% | [8] -96% | [10] -40.1% | [20] 5.98% | [13] -80.8% | [14] -3.82% | [15] -98% | [17] -96%

O=C1C(Cl)=C(NCCCN2CCOCC2)C(=O)c2ccccc21
inactive: [1] 126% | [2] 60.3% | [4] 97.3% | [5] 108% | [6] 106% | [7] 109% | [8] 125% | [19] 73.3% | [9] 101% | [10] 79.5% | [11] 93.7% | [12] 78.3% | [20] 91.5% | [13] 98.3% | [14] 79.6% | [15] 67.5% | [16] 94.8% | [17] 54.2% | [18] 104%

Nc1ccccc1-c1n[nH]c(=O)[nH]c1=O
inactive: [1] 121% | [2] 107% | [3] 106% | [4] 113% | [6] 114% | [7] 79% | [8] 101% | [9] 99% | [10] 104% | [11] 106% | [12] 89.5% | [13] 94.2% | [14] 96.9% | [16] 89% | [17] 97.8% | [18] 103%

Clc1ccc(Nc2ccnc(N3CCN(c4ccnc5cc(Cl)ccc45)CC3)n2)cc1
inactive: [1] 78.2% | [2] 15.7% | [4] 33.8% | [5] 62.6% | [6] 57.3% | [7] 18.8% | [8] 62.2% | [19] 81.7% | [9] 33.7% | [10] 20.4% | [11] 32.2% | [12] 27.7% | [20] 58.2% | [13] 51.9% | [14] 37.7% | [16] 31.3% | [18] 63.8%

CS(=O)(=O)Nc1cccc(C(=O)NCc2ccc(N3CCOCC3)cc2)c1
inactive: [1] 103% | [2] 92.4% | [3] 111% | [4] 121% | [6] 97.9% | [8] 103% | [9] 99.2% | [10] 104% | [12] 68.2% | [20] 108% | [13] 107% | [14] 104% | [15] 98.9% | [16] 113% | [17] 99.8% | [18] 107%

c1ccc(-c2nc(N3CCOCC3)c3c4c(sc3n2)CCCCCC4)nc1
active: [7] 6.04%
inactive: [1] 76.1% | [2] 32% | [3] 58.4% | [4] 63.4% | [6] 74.1% | [8] 77% | [9] 59.2% | [11] 65.9% | [12] 29.4% | [13] 50.3% | [14] 32.2% | [16] 51.7% | [17] 69.6% | [18] 75.5%

COc1ccc(NC(=O)COc2ccccc2)c(C(N)=O)c1
inactive: [1] 23% | [4] 44.1% | [6] 50.7% | [7] 13.3% | [19] 61.7% | [10] 28.8% | [12] 11.5% | [20] 53.4% | [14] 39.9% | [16] 43% | [18] 62%
active: [2] 9.36% | [5] 2.95% | [8] -46.8% | [9] 3.47% | [11] 6.77% | [13] 9.36%
